# Source: the supplement of paper PMC12067093, “Discovery and optimisation of a covalent ligand for TRIM25 and its application to targeted protein ubiquitination” (Chemical Science, 2025)
# Targets with the largest changes are over-represented here; the source holds about 21,000 in all.
# Compound: CC1Cc2ccccc2N1C(=O)C1CCCN(C1)C(=O)CCl (mixture of isomers) [TRIM25 ligand 11 (diastereomer mixture)]
# Assay: probe-labelled cysteine peptide fold change vs DMSO (competition) (log2 fold change); higher = less target engagement (more negative = stronger competition)
# Conditions: 50 µM; THP-1; incubation time: 4 h
# 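Further: competitive chemoproteomic profiling in live THP-1 cells with an iodoacetamide desthiobiotin (IA-DTB) probe, comparing probe-labelled peptide intensities in compound-treated cells against DMSO-treated controls.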
# Chain of UniProt Q9UM01 (Q9UM01 whole entry): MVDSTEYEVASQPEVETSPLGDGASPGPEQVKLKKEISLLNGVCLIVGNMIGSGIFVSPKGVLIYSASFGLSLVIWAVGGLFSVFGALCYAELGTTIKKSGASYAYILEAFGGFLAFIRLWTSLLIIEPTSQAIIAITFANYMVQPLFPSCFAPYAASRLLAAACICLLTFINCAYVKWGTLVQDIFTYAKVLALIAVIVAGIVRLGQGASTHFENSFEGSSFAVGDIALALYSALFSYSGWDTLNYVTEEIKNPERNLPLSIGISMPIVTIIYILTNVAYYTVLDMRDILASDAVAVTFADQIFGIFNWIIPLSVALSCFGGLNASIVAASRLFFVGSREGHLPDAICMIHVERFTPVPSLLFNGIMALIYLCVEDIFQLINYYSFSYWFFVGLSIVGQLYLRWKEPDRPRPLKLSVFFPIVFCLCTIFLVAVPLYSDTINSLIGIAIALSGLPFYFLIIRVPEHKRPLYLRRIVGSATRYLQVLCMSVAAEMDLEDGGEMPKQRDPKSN
# Chain of UniProt Q9UBE0 (Q9UBE0 whole entry, looked up): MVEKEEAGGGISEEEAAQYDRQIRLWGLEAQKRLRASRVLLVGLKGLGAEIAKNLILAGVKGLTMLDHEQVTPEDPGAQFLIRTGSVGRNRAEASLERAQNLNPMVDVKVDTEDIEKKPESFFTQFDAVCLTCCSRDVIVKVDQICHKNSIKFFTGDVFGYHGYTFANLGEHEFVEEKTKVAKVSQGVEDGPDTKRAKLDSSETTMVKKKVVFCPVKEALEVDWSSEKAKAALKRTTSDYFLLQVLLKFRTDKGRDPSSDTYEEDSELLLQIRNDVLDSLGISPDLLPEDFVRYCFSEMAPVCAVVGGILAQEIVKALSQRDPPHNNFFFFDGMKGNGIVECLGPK
# Chain of UniProt Q5M775 (Q5M775 whole entry, looked up): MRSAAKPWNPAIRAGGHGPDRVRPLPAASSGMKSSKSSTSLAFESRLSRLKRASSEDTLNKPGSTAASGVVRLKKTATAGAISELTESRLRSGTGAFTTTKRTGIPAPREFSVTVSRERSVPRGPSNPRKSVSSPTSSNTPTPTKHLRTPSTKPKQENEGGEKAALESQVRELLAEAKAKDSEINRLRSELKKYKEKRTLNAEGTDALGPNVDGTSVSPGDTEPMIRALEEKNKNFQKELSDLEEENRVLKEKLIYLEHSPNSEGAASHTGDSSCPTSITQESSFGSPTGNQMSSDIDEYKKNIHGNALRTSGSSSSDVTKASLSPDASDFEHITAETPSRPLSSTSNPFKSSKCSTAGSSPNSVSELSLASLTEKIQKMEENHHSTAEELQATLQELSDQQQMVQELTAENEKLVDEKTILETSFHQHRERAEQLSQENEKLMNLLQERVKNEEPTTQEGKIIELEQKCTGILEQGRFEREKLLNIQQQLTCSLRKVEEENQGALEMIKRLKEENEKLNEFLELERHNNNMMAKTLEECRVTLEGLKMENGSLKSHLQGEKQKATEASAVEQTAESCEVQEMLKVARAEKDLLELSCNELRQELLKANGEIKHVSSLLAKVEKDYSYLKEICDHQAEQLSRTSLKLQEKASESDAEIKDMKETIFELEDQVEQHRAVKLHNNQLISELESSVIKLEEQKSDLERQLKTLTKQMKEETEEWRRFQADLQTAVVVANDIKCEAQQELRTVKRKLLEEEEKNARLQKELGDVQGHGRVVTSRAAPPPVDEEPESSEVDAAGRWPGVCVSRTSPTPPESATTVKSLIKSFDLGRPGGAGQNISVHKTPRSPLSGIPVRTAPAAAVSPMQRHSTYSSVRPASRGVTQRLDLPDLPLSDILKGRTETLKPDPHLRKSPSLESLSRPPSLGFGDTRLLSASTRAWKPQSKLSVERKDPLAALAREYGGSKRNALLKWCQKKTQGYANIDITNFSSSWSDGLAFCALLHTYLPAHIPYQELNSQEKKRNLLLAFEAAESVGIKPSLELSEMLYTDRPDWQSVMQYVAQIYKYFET
# Chain of UniProt P34896 (P34896 whole entry, looked up): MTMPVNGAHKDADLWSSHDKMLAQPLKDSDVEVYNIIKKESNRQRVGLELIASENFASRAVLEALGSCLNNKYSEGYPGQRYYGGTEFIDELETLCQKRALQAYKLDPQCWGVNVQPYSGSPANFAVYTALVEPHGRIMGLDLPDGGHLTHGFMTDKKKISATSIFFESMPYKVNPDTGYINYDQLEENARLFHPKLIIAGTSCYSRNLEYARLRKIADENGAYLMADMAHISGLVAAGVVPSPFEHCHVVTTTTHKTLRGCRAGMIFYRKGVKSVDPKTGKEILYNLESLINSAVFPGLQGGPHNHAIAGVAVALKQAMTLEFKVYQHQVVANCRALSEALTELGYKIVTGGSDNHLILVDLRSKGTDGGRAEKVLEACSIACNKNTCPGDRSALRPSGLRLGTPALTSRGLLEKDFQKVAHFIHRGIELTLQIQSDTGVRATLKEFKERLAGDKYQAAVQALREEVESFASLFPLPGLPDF
# Chain of UniProt P09234 (P09234 whole entry, looked up): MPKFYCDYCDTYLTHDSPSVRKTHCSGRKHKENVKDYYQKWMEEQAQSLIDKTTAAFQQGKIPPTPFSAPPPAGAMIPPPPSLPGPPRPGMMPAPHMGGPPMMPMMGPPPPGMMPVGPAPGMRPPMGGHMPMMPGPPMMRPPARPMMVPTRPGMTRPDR
# Chain of UniProt Q92540 (Q92540 whole entry, looked up): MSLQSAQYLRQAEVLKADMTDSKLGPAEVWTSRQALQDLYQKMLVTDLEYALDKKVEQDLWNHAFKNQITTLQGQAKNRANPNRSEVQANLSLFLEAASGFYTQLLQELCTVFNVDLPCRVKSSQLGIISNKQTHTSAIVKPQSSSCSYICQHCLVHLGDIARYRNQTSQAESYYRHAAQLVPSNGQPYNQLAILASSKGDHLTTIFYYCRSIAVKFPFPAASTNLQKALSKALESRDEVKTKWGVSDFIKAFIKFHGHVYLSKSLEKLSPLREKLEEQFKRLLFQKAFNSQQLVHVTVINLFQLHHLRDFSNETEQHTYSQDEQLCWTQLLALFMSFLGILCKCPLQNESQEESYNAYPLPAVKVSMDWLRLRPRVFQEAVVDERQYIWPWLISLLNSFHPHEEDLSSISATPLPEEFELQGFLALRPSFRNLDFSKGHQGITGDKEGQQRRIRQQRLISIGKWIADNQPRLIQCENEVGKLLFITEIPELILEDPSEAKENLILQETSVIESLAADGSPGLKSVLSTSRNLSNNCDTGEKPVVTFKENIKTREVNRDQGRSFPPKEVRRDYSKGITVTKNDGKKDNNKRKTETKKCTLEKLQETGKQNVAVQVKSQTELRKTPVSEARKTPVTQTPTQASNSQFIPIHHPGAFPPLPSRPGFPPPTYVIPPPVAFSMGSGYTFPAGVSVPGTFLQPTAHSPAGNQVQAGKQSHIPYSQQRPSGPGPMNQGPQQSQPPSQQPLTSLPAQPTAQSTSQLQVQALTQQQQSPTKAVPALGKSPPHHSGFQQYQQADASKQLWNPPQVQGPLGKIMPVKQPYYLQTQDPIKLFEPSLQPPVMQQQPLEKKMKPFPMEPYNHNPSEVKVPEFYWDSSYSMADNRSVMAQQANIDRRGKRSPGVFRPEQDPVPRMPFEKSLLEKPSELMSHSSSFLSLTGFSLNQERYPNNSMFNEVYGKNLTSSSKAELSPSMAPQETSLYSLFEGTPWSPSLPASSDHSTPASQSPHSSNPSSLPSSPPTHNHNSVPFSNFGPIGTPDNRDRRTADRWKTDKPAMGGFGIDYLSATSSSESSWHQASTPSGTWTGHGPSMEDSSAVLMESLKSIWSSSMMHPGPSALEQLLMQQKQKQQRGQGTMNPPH
# Chain of UniProt Q07617 (Q07617 whole entry, looked up): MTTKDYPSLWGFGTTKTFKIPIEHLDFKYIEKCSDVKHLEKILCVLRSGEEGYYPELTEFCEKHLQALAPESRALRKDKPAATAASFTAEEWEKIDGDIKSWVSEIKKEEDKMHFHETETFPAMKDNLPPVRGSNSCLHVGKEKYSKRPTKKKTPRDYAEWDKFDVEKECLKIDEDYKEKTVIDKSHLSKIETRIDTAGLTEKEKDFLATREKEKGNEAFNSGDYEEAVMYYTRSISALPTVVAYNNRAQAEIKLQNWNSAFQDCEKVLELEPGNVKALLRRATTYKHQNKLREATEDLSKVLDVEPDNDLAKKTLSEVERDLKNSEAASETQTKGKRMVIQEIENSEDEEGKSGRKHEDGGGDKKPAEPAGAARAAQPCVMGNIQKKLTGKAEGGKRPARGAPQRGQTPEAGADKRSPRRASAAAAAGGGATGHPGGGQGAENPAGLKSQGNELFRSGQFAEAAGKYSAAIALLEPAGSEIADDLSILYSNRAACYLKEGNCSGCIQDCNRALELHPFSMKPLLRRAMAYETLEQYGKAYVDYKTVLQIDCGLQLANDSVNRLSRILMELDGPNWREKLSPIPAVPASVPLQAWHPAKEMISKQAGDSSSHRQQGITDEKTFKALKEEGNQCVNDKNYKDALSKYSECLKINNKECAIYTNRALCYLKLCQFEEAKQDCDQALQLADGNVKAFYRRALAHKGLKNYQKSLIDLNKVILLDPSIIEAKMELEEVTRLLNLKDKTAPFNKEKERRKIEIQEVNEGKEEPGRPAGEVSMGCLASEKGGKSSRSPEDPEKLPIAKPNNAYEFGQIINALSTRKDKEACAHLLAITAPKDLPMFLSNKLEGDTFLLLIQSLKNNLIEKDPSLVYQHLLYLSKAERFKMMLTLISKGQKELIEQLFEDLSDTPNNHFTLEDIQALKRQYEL
# Chain of UniProt P03973 (P03973 whole entry): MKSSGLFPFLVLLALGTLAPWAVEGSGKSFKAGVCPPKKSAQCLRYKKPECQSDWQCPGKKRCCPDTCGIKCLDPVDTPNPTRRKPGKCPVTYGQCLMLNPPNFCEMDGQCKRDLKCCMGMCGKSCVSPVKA
# Chain of UniProt Q9Y6B6 (Q9Y6B6 whole entry, looked up): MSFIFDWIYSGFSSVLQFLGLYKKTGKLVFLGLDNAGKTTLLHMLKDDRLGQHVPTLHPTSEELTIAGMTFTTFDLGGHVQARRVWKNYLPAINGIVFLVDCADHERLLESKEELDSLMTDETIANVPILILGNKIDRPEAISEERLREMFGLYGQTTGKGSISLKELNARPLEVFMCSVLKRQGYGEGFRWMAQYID
row,Target,probe-labelled cysteine peptide fold change
1,SLC4A7_Q9Y6M7_120_VQFILGTEDDDEEHIPHDLFTEMDELCYR (UniProt Q9Y6M7),-0.577
2,SHMT1_P34896_335_VYQHQVVANCR (UniProt P34896),0.112
3,SPECC1_Q5M775_633_EICDHQAEQLSR (UniProt Q5M775),-0.0553
4,SLC1A5_Q15758_467_SCTVLNVEGDALGAGLLQNYVDR (UniProt Q15758),0.588
5,SIGIRR_Q6IA17_174_LYDAYVSYSDCPEDR (UniProt Q6IA17),-0.151
6,RREB1_Q92766_291_DAMGRPFIQNNPSIPAGFHDLGFTDFSCR (UniProt Q92766),-0.0626
7,SON_P18583_1551_EMEHNTVCAAGTSPVGEIGEEK (UniProt P18583),-0.264
8,SRP68_Q9UHB9_173_LCESNR (UniProt Q9UHB9),0.559
9,SMG7_Q92540_537_NLSNNCDTGEKPVVTFK (UniProt Q92540),-0.226
10,SNUPN_O95149_356_GSSHSPDHPGCLMEN (UniProt O95149),-0.656
11,SNRPC_P09234_25_KTHCSGR (UniProt P09234),-0.766
12,SNUPN_O95149_199_GHPFYDCQTDFR (UniProt O95149),0.00215
13,SIAE_Q9HAT2_367_MPNTFMAVAMDLCDRDSPFGSIHPR (UniProt Q9HAT2),-0.565
14,SMN2_Q16637_60_NGDICETSGKPK (UniProt Q16637),-0.16
15,SETDB1_Q15047_385_RCEWIYR (UniProt Q15047),0.176
16,SCAF11_Q99590_566_VYQPVSCPLSDLSENVESVVNEEK (UniProt Q99590),-0.138
17,SF1_Q15637_282+292_CGGAGHIASDCK (UniProt Q15637),-0.0122
18,SLX4_Q8IY92_786_FGVSELVHLCEQVPIATDSEGKPWEEK (UniProt Q8IY92),0.116
19,SLC2A9_Q9NRM0_36_ALLECDHLR (UniProt Q9NRM0),-0.18

row,Target,probe-labelled cysteine peptide fold change
1,SEC23B_Q15437_434_GPCVSENELGVGGTSQWK (UniProt Q15437),0.096
2,SAE1_Q9UBE0_303_YCFSEMAPVCAVVGGILAQEIVK (UniProt Q9UBE0),-0.0869
3,SMC1A_Q14683_781_MNQVEDEVFEEFCR (UniProt Q14683),0.0302
4,SLPI_P03973_51+57_YKKPECQSDWQCPGK (UniProt P03973),-0.883
5,RSF1_Q96T23_1311_IETDEEESCDNAHGDANQPAR (UniProt Q96T23),0.0946
6,SPAG1_Q07617_825_EACAHLLAITAPK (UniProt Q07617),-0.0988
7,RTCB_Q9Y3I0_485_NVTDVVNTCHDAGISK (UniProt Q9Y3I0),-0.0777
8,SAMD9_Q5K651_975+979_TEVIECGNYCGVR (UniProt Q5K651),0.22
9,RUBCNL_Q9H714_641_QCFQSSECPR (UniProt Q9H714),0.15
10,SLC7A7_Q9UM01_349_EGHLPDAICMIHVER (UniProt Q9UM01),0.0274
11,SCAF11_Q99590_553_TDVCTVHLPNDFPTCLTSESK (UniProt Q99590),-0.221
12,SON_P18583_2070_ANAAAMCAK (UniProt P18583),-0.103
13,SAR1A_Q9NR31_178_ELNARPMEVFMCSVLKR (UniProt Q9NR31),-0.486
14,SACS_Q9NZJ4_3694_QCDVLQLLWTSCPILPEK (UniProt Q9NZJ4),-0.0315
15,SNRNP40_Q96DI7_72_CSSLQAPIMLLSGHEGEVYCCK (UniProt Q96DI7),0.0428
16,SHCBP1_Q8NEM2_591_VDLEELIECATGK (UniProt Q8NEM2),-0.228
17,SAR1B_Q9Y6B6_102_NYLPAINGIVFLVDCADHER (UniProt Q9Y6B6),0.151
18,RSBN1_Q5VWQ0_282_EVQTVCAGLTR (UniProt Q5VWQ0),-0.119
19,SP1_P08047_633_KQHICHIQGCGK (UniProt P08047),-0.216
